The structures appear in SMILES notation. A number with no mark means an inactive call. Results filed as inconclusive are left out. Activity calls are given as the source filed them. Unless noted, calls come from the whole dose curve; as a rule, active = well fitted curve in the direction sought with a large enough effect in the repeat runs; inconclusive = weak or mixed curves; inactive = flat fitted curve, though single readings scatter.

The nature of test [1]: qHTS assay to test for compound auto fluorescence at 535 nm (green) in HEK293 cells (AID 720680). (In general: Quantitative high-throughput screening tests each substance at several concentrations.)
The nature of test [2]: qHTS assay to test for compound auto fluorescence at 460 nm (blue) in HEK293 cell free culture (AID 720681). Summed up: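 Compounds were added to cell-free DMEM with 10% FBS and fluorescence read directly. The blue channel used 405 nm excitation and 460 nm emission, with triamterene as the reference fluorophore.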
The nature of test [3]: qHTS assay to test for compound auto fluorescence at 590 nm (red) in HEK293 cell free culture (AID 720683). Summed up: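 Cell-free wells of DMEM with 10% FBS received compound, and intrinsic fluorescence was read at excitation/emission 540/590 nm. Values expressed as equivalence to Rose Bengal sodium.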
A short description of test [4]: qHTS assay to test for compound auto fluorescence at 590 nm (red) in HepG2 cell free culture (AID 720684). Summed up: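 Rose Bengal sodium served as the reference for red signal. Test compounds were dispensed into serum-containing MEM (10% FBS) without cells, and plates were read at 540/590 nm.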
A short description of test [5]: qHTS assay to test for compound auto fluorescence at 460 nm (blue) in HepG2 cell free culture (AID 720685). An outline of the steps:
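Cell-free plates of MEM plus 10% FBS received 23 nL compound or DMSO vehicle; blue-channel (405/460 nm) intensity scored against triamterene as reference fluorophore.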

Test [6] in a line: qHTS assay to test for compound auto fluorescence at 535 nm (green) in HepG2 cell free culture (AID 720686).
Test [7] in a line: qHTS assay to test for compound auto fluorescence at 460 nm (blue) in HepG2 cells (AID 720687). Summed up: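 HepG2 cells in MEM with 10% FBS, attached overnight at 37 C, were exposed to compound or DMSO for 1 hr at 37 C, 5% CO2. Blue fluorescence was read at 405/460 nm, with triamterene as reference fluorophore.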
Test [8] has as its target Glucocorticoid receptor (Homo sapiens) (UniProt P04150). Description: qHTS assay to identify small molecule agonists of the glucocorticoid receptor (GR) signaling pathway (AID 720691; active = well fitted activation curve with a large enough effect in the signal ratio in the repeat runs, not every such curve was filed as active; the % refers to the signal ratio; note: potency is the fitted concentration of half-maximal effect). Summed up:
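HeLa GR-bla reporter line; cells pre-incubated 4 h, compound in DMSO 18 h at 37 C; LiveBLAzer B/G FRET substrate 2 h RT; fluorescence intensity read-out.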

Test [9] shares this target. Description: qHTS assay to identify small molecule antagonists of the glucocorticoid receptor (GR) signaling pathway (AID 720692; active = well fitted inhibition curve with a large enough effect in the signal ratio in the repeat runs, not every such curve was filed as active; the % refers to the signal ratio). An outline of the steps: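 Read-out: beta-lactamase FRET substrate fluorescence, 2 h at room temperature, in HeLa cells stably carrying a GRE-driven bla reporter. Compounds were co-incubated with 5 nM dexamethasone agonist (final) for 18 h at 37 C.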

A short description of test [10]: qHTS assay to test for compound auto fluorescence at 535 nm (green) in HEK293 cell free culture (AID 720682). Summed up:
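Compounds were pin-transferred into cell-free DMEM with 10% FBS, and green fluorescence was read at excitation 485 nm and emission 535 nm. Intensities were expressed as fluorescein-equivalent values.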
% is set by controls: 0 for no effect and ±100 for the full control effect.

Glucocorticoid receptor (Homo sapiens), sequence (P04150 whole entry, looked up): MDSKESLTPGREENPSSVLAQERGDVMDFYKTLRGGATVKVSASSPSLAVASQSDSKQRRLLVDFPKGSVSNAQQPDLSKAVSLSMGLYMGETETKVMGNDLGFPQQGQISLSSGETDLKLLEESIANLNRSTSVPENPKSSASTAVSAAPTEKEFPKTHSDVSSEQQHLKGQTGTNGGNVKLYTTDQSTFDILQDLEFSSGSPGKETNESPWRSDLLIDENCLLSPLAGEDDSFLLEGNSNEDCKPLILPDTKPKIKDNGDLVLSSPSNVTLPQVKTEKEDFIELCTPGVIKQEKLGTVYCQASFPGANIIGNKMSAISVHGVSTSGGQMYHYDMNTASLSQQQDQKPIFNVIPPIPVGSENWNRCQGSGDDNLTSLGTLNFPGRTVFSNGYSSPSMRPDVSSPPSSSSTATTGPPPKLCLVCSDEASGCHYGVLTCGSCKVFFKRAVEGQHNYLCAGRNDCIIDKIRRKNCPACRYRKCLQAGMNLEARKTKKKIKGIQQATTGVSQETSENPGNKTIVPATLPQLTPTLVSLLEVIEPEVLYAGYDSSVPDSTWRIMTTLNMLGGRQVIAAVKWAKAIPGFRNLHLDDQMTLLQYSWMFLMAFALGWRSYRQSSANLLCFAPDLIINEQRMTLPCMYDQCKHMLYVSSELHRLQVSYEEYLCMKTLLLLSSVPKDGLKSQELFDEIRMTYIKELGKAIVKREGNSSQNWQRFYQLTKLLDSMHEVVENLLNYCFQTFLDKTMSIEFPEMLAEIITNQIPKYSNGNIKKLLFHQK

In the case of `O=C(O)c1cccnc1Nc1cccc(C(F)(F)F)c1`, the molecule was called inactive in [1], in test [3], in test [4], in test [5], in test [6] and in test [7]. Also, the Potency result in test [2], in test [8] and in [9] was “inactive” in each case.

On to `CC(=O)OCC(=O)[C@@]1(O)CC[C@H]2[C@@H]3CCC4=CC(=O)C=C[C@]4(C)[C@@]3(F)[C@@H](O)C[C@@]21C`, for which the fluorescence, % of fluorescein in test [1] was -0.0592% [at 18.6 µM]. The fluorescence, % of fluorescent control in test [2] is -0.0825% [at 18.6 µM]; in test [3], 0.0194% [at 18.6 µM]; in [5], 0.0112% [at 18.6 µM]; in test [7], -0.158% [at 18.6 µM]. In addition, the fluorescence, % of Rose Bengal in test [4] is -0.0287% [at 18.6 µM]. For the same molecule, the fluorescence, % of fluorescein control in test [6] is -0.0779% [at 18.6 µM]. In [8], the Potency was 12.9 nM (active).

For `C=CC(C)(O)CC/C=C(/C)CCC=C(C)C` (configuration not stated), the outcome in test [1], in test [3], in test [4], in test [5], in test [6] and in test [7] was inactive. Moreover, the Potency entry in test [2], in test [8] and in [9] was “inactive” in each case.

On to `CC(C(=O)O)c1ccc2c(c1)Cc1cccnc1O2` (configuration not stated), for which the call in test [1], in test [4], in test [5], in test [6] and in test [7] was inactive. Moreover, the Potency result in [2], in test [8] and in test [9] was “inactive” each time.

As for `O=C(O)c1ccccc1-n1cc(C(=O)O)c(=O)c2cc(Nc3c(F)cc(F)cc3Cl)c(Cl)cc21`, the outcome in test [1], in test [10], in test [3], in test [4], in [5] and in [6] was inactive. Further, in test [7], the molecule was classed as inactive. Further, the Potency result in test [8] and in [9] was “inactive” in each case.

As for `OCCCO`, the outcome in test [1], in test [10], in test [3], in [4], in test [5] and in [6] was inactive. Besides, in [7], the result was inactive. Further, the Potency result in test [8] and in test [9] was “inactive” in each case.

Take `O=C(O)CCc1nc2ccccc2[nH]1`: the outcome in test [1], in test [10], in test [3], in [4], in test [5] and in [6] was inactive. Also, the call in test [7] was inactive.

As for `CC1(C)C(=O)NC(=O)N1CO`, the outcome in [1], in [10], in test [3], in test [4], in test [5] and in test [6] was inactive. Moreover, the outcome in test [7] was inactive. The Potency entry in test [8] and in test [9] was “inactive” each time.

Regarding `CCCCCCCCCCCCCCCCN`, the outcome in test [1], in test [10], in test [3], in [4], in test [5] and in test [6] was inactive. Further, the Potency result in test [8] is “inactive”.

In the case of `CCOCCn1c(N2CCCN(C)CC2)nc2ccccc21`, the molecule was called inactive in test [1], in test [10], in test [3], in [4], in [5] and in [6]. In addition, the molecule was called inactive in test [7].

As for `Cc1c(Cl)cccc1Nc1ccccc1C(=O)O`, the Potency entry in test [2] was “inactive”. Besides, the call in [10], in test [3], in test [4], in test [5], in test [6] and in test [7] was inactive.

Regarding `C[C@H]1C[C@H]2[C@@H]3CCC4=CC(=O)C=C[C@]4(C)[C@@]3(F)[C@@H](O)C[C@]2(C)[C@@]1(O)C(=O)COP(=O)(O)O`, the molecule was classed as inactive in test [1], in [10], in test [3], in test [4], in test [5] and in test [6]. For the same molecule, in test [7], the result was inactive.

For the molecule `O=C(Cl)c1ccc(F)c(Cl)c1`, the molecule was classed as inactive in test [1], in test [10], in test [4], in test [5], in test [6] and in test [7].

For the molecule `CC(O)CN` (configuration not stated), the outcome in [1], in test [10], in test [3], in test [5] and in test [6] was inactive. The Potency entry in test [8] and in test [9] was “inactive” in each case.

Turning to `O=C(O)c1c2ccccc2cc2ccccc12`, the outcome in test [1], in [10], in test [3], in test [4], in [5] and in test [6] was inactive. For the same molecule, the call in test [7] was inactive.

As to `COc1ccc(/C=C/c2cc(OC)cc(=O)o2)cc1`, the molecule was called inactive in [1], in [10], in test [3], in test [4], in test [5] and in test [6]. In test [7], the result was inactive.

As for `CCCCCCCCCCCCCCCCC(=O)O`, the molecule was called inactive in [1], in [4], in test [5], in test [6] and in test [7]. The Potency result in test [8] and in test [9] was “inactive” each time.

For `O=C(OCCCCCOC(=O)c1ccccc1)c1ccccc1`, the call in [1], in test [10], in [5] and in [6] was inactive. For the same molecule, the Potency entry in [8] and in test [9] was “inactive” throughout.

As for `CC(=O)c1cccnc1`, the outcome in [1], in test [10], in [3], in test [4], in test [5] and in test [6] was inactive. Also, in test [7], the molecule was called inactive. For the same molecule, the Potency entry in test [8] and in test [9] was “inactive” in each case.

As to `O=C1CCCN1CCO`, the call in [1], in test [10], in test [3], in test [4], in test [5] and in [6] was inactive. In addition, the call in test [7] was inactive. For the same molecule, the Potency entry in test [8] and in [9] was “inactive” in each case.

With `Cc1nc2sccn2c(=O)c1CCN1CCC(=C(c2ccc(F)cc2)c2ccc(F)cc2)CC1`, the outcome in test [1], in [10], in test [4], in test [5], in test [6] and in [7] was inactive.

As to `Nc1ncnc2c1ncn2[C@@H]1O[C@H](CO)[C@@H](O)[C@H]1O`, the call in [1], in test [10], in test [3], in [5] and in test [6] was inactive. Moreover, the Potency result in test [8] is “inactive”.

On to `O=c1[nH][nH]c2ccccc12`, for which the molecule was classed as inactive in [1], in test [3], in test [4], in test [5], in test [6] and in test [7]. In [8], the Potency result was “inactive”.

Regarding `c1ccc(CCNc2nc(-c3ccccc3)cs2)cc1`, the molecule was called inactive in test [1], in [3], in test [4], in test [5] and in [6].

With `O=C(Nc1ccc2c(c1)Cc1ccccc1-2)C(F)(F)F`, the molecule was classed as inactive in test [1], in [10], in [3], in test [4], in [5] and in test [6]. Besides, the call in test [7] was inactive. Besides, the Potency result in test [8] and in test [9] was “inactive” each time.

Source of the values: PubChem BioAssay (Tox21).
